Source: PubChem BioAssay
KCNH2 3.1 block: KCNH2 3.1 (human) potassium channel inhibition. AID 720553. 0.95% of 340,000 active. activity change, % (tested at about 1.8 µM). U2OS KCNH2 3.1, thallium flux FluxOr; stronger effect = lower value;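 active = maximum activity change below -70%; inconclusive = maximum activity change from -70% to -50%; inactive = maximum activity change above -50%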;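 also: thallium influx rate constant from kinetic fluorescence after stimulation buffer; % is scaled to controls: 0 for no effect and ±100 for the full control effect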
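Measured as rate of thallium-driven FluxOr signal in transduced U2OS cells carrying the 3.1 channel, read kinetically for 2 min upon stimulation; values are rate constants scaled to DMSO control wells.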
TRPV1 potentiator: human TRPV1 potentiation | Q8NER1 | TRPV1-expressing cells, Fluo-8 calcium influx, capsaicin EC20 potentiation | potentiation, % at 8.33 µM | 0.02% of 320,000 active; in the data active = potentiation above about 80%; inconclusive = between about 30% and that limit; also: 0% is about no effect
Target sequence (Q8NER1 whole entry, looked up): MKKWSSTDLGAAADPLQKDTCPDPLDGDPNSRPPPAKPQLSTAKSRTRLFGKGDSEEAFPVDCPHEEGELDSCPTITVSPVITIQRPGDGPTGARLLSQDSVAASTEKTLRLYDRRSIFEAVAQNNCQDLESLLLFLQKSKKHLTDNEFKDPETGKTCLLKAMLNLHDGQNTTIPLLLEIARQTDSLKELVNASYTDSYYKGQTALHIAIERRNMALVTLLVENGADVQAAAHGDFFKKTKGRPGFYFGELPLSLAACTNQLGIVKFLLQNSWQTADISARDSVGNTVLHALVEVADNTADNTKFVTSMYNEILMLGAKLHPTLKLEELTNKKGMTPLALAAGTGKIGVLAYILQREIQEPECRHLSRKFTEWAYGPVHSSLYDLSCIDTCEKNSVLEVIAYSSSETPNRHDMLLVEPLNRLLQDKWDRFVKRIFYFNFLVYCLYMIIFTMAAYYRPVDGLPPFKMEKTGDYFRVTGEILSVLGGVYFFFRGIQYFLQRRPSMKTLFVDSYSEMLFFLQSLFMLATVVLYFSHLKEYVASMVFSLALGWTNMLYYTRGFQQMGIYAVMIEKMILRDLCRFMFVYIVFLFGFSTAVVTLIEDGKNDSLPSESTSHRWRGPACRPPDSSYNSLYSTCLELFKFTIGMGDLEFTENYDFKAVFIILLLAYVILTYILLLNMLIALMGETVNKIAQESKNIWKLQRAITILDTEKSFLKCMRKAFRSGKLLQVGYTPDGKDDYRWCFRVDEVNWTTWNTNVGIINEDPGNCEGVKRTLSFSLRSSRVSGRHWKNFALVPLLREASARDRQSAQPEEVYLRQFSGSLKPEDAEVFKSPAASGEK
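Cells expressing TRPV1 were dye-loaded with Fluo-8 and read kinetically: 10 s baseline, 3 min after compound (agonist portion), then 2 min after EC20 capsaicin (allosteric enhancer portion). Calcium-bound dye fluorescence at 480/520 nm.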
KCNH2 WT inh: blocks the wildtype human KCNH2 potassium channel | Q12809 | U2OS, BacMam KCNH2, thallium flux FluxOr; stronger effect = lower value | activity change, % at 1.84 µM | 0.37% of 340,000 active | AID 720551;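 active = maximum activity change below -70%; inconclusive = maximum activity change between -70% and -50%; inactive = maximum activity change above -50%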; also: % is scaled to controls: 0 for no effect and ±100 for the full control effect
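U2OS cells were transduced with wild-type KCNH2 virus (2.03 x 10^8 / mL) for 4 h at room temperature, then cultured overnight at 37 C. Thallium flux was read with FluxOr dye. Rate constants were normalized to DMSO controls.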
TRPV1 ag: human TRPV1 agonism; Q8NER1; TRPV1-expressing cells, Fluo-8 calcium influx, agonist mode; activation, % at 8.33 µM; 0.19% of 320,000 active; AID 540275; in the data active = activation above about 80%; inconclusive = between about 30% and that limit; also: 0% is about no effect
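TRPV1-expressing cells were cultured overnight at 35.5C and loaded with Fluo-8 calcium dye for 40 to 90 min at room temperature. After a 10 s baseline, compound was added and calcium influx was read kinetically for 3 min (ex 480/em 520 nm).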
The depositor's hits bear a star. A selection: hits, their analogues and other compounds. The true share with any hit is near 1.2%.

What do the screens show for `CN(C)c1ccc(-c2nnn(Cc3ccccc3Br)n2)cc1`?
KCNH2 3.1 block: -93.2*; TRPV1 potentiator: 1.6; KCNH2 WT inh: -31.4; TRPV1 ag: 14.6

Results for COC(=O)[C@H](CC(C)C)NC(=O)N1CCCCC1 ?
KCNH2 3.1 block: -126.0*; TRPV1 potentiator: -13.6; KCNH2 WT inh: -0.3; TRPV1 ag: -1.5

Results for COc1ccc([C@H]2CC(=O)C=C(c3cccc(Br)c3)C2)cc1 ?
KCNH2 3.1 block: -11.2; TRPV1 potentiator: -5.4; KCNH2 WT inh: -12.2; TRPV1 ag: inconclusive

Results for COc1ccc(C[C@@H]2CN3C(=NC[C@@H]3C)N2C[C@H](C)NC(=O)CCC2CCCCC2)cc1 ?
KCNH2 3.1 block: -84.3*; TRPV1 potentiator: 23.3; KCNH2 WT inh: -129.5*; TRPV1 ag: 1.1

What do the screens show for `CN(C(=O)c1cccc(NC(=O)Cc2ccc(NC(=O)C3CCCN(S(=O)(=O)c4cccc([N+](=O)[O-])c4)C3)cc2)c1)C1CCCCC1` (stereo not drawn)?
KCNH2 3.1 block: -7.5; KCNH2 WT inh: 28.7

What do the screens show for `O=C(CN1CCN(S(=O)(=O)c2ccc(Br)cc2)CC1)Nc1ccc(F)cc1`?
KCNH2 3.1 block: -49.1; TRPV1 potentiator: -7.9; KCNH2 WT inh: 5.9; TRPV1 ag: -0.3

What do the screens show for `Cc1csc2c(N3CCN(C(=O)Nc4ccc(OC(F)(F)F)cc4)CC3)ncnc12`?
KCNH2 3.1 block: -91.7*; TRPV1 potentiator: -3.2; KCNH2 WT inh: 4.6; TRPV1 ag: 13.8

What do the screens show for `CCOC(=O)C1(CCOc2ccccc2)CCN(Cc2ccc(C)o2)CC1`?
KCNH2 3.1 block: -9.6; TRPV1 potentiator: -18.2; KCNH2 WT inh: 12.4; TRPV1 ag: 12.2

What do the screens show for `CC1=CC(C)(C)NC(=S)N1c1ccccc1C`?
KCNH2 3.1 block: -4.1; TRPV1 potentiator: 3.2; KCNH2 WT inh: -7.7; TRPV1 ag: 10.8

Results for O=C(c1cc2ccccc2oc1=O)N1CCN(c2ccc(N3CCOCC3)nn2)CC1 ?
KCNH2 3.1 block: -88.3*; TRPV1 potentiator: -4.7; KCNH2 WT inh: -9.6; TRPV1 ag: 1.3

How did COc1ccc([C@]23Cc4cc(OC)c(OC)cc4C(O2)C2=C(CC(C)(C)CC2=O)O3)cc1 do in these assays?
TRPV1 potentiator: inactive; TRPV1 ag: inactive

How did Cc1ccc(NC(=O)c2oc3ccc(Br)cc3c2C)cc1S(=O)(=O)N1CCOCC1 do in these assays?
KCNH2 3.1 block: 3.8; KCNH2 WT inh: -6.9

What do the screens show for `COc1cc(Cl)c(C)cc1NC(=O)CN1CCN(C(=O)C2CC2)CC1`?
KCNH2 3.1 block: -26.6; TRPV1 potentiator: -20.2; KCNH2 WT inh: 6.1; TRPV1 ag: 6.5

Results for CCOC(=O)N1CCN(C(=S)NC(=O)c2ccnn2C)CC1 ?
KCNH2 3.1 block: -1.3; TRPV1 potentiator: 8.7; KCNH2 WT inh: 5.1; TRPV1 ag: -6.3

How did O=C(Nc1cccc(-c2nc3ccccc3o2)c1)c1cc([N+](=O)[O-])ccc1N1CCOCC1 do in these assays?
TRPV1 potentiator: -18.8; TRPV1 ag: 8.3

Results for Cc1ccc(S(=O)(=O)Nc2cc(-c3ccc(Cl)cc3)nn2C)cc1 ?
KCNH2 3.1 block: -173.8*; TRPV1 potentiator: 10.5; KCNH2 WT inh: -17.6; TRPV1 ag: 0.7

Results for COc1cc(OC)cc(C(=O)OCC(=O)NC2CCCCCCC2)c1 ?
KCNH2 3.1 block: -6.4; KCNH2 WT inh: -9.9

How did COc1ccccc1C(=O)Nc1ccc(NC(=O)c2ccco2)cn1 do in these assays?
KCNH2 3.1 block: 5.3; TRPV1 potentiator: -2.5; KCNH2 WT inh: -5.2; TRPV1 ag: 3.8

How did O=[N+]([O-])c1ccc(CN2CC(N3CCC(Cc4ccccc4)CC3)CS2(=O)=O)cc1 (stereo not drawn) do in these assays?
KCNH2 3.1 block: -33.6; KCNH2 WT inh: 1.6

What do the screens show for `COc1cc2ccc(C(=O)O)cc2cc1OC`?
KCNH2 3.1 block: 14.1; KCNH2 WT inh: -2.2

Results for NC(=O)CN1CCN(S(=O)(=O)c2ccc(Br)cc2)CC1 ?
KCNH2 3.1 block: -192.3*; TRPV1 potentiator: -0.5; KCNH2 WT inh: -10.9; TRPV1 ag: 1.7

Results for COc1cccc(CNC(=S)Nc2cccc(Cl)c2C)c1 ?
KCNH2 3.1 block: -1.1; TRPV1 potentiator: -26.2; KCNH2 WT inh: -3.9; TRPV1 ag: 86.6*

How did FC(F)(F)c1nc2nccnc2[nH]1 do in these assays?
KCNH2 3.1 block: 15.2; KCNH2 WT inh: -7.7

Results for COc1cccc(CNS(=O)(=O)c2cc(Br)ccc2Br)c1 ?
KCNH2 3.1 block: -4.7; KCNH2 WT inh: -0.5

What do the screens show for `COc1ccc(CN2CCN(c3ncnc4scc(-c5ccc(F)cc5)c34)CC2)cc1`?
KCNH2 3.1 block: -97.1*; TRPV1 potentiator: -0.7; KCNH2 WT inh: inconclusive; TRPV1 ag: -4.2

How did Cc1cccc(-n2c(N)cc(=O)nc2SCC(=O)Nc2ccccc2)c1 do in these assays?
KCNH2 3.1 block: -178.9*; TRPV1 potentiator: 16.8; KCNH2 WT inh: -143.7*; TRPV1 ag: 0.2

Results for CCCCCCCC(=O)Nc1cc(C(=O)NCCC)ccc1N1CCC2(CC1)CC(c1ccccc1)=NO2 ?
KCNH2 3.1 block: -90.0*; TRPV1 potentiator: 1.8; KCNH2 WT inh: -113.4*; TRPV1 ag: -0.4

How did COC(=O)Cn1cnc2c(Cl)nc(F)nc21 do in these assays?
KCNH2 3.1 block: 0.4; KCNH2 WT inh: 2.9

What do the screens show for `CCCCN(C(=O)c1cccc(-n2cnnn2)c1)c1c(N)n(CCCC)c(=O)[nH]c1=O`?
KCNH2 3.1 block: 2.4; KCNH2 WT inh: -12.2

How did COc1ccc(/C=C(/NC(=O)c2ccc([N+](=O)[O-])cc2)C(=O)NCCCN(C)C)cc1 do in these assays?
KCNH2 3.1 block: inconclusive; TRPV1 potentiator: 2.7; KCNH2 WT inh: -84.1*; TRPV1 ag: 2.7

What do the screens show for `CCN1CCN(S(=O)(=O)c2ccc(OC)c(Br)c2)CC1`?
KCNH2 3.1 block: -0.3; TRPV1 potentiator: 1.9; KCNH2 WT inh: -88.5*; TRPV1 ag: 9.8

What do the screens show for `COc1ccc(C[C@H]2CN3C(=NC[C@H]3Cc3ccccc3)N2CCNC(=O)CCC2CCCCC2)cc1`?
KCNH2 3.1 block: inconclusive; TRPV1 potentiator: 16.2; KCNH2 WT inh: -107.2*; TRPV1 ag: 4.4

What do the screens show for `O=C(NCCN1CCN(Cc2ccccc2)CC1)Nc1cc(Cl)cc(Cl)c1`?
KCNH2 3.1 block: -92.8*; TRPV1 potentiator: 5.6; KCNH2 WT inh: inconclusive; TRPV1 ag: 1.9

Results for CCc1ccc2c(CN3CCN(S(=O)(=O)c4ccccc4F)CC3)cc(=O)oc2c1 ?
KCNH2 3.1 block: -74.6*; KCNH2 WT inh: -14.2

What do the screens show for `CCCn1nc(C(=O)NNC(=O)CCCOc2ccc(OC)cc2)c2ccccc2c1=O`?
KCNH2 3.1 block: -10.8; TRPV1 potentiator: -1.4; KCNH2 WT inh: 3.0; TRPV1 ag: 6.8

What do the screens show for `CCn1c(-c2nn(-c3ccccc3)ccc2=O)n[nH]c1=S`?
KCNH2 3.1 block: -10.2; TRPV1 potentiator: 6.7; KCNH2 WT inh: active; TRPV1 ag: -2.2

What do the screens show for `COc1cc(SC)ccc1C(=O)Nc1ccc(C)cc1C`?
KCNH2 3.1 block: -82.2*; TRPV1 potentiator: 23.8; KCNH2 WT inh: -4.4; TRPV1 ag: -3.2
